# Laboratory results: PubChem BioAssay (NCATS)
# Records with an inconclusive call do not appear. Active and inactive are the calls of the source. Unless noted, calls come from the whole dose curve; as a rule, active = well fitted curve in the direction sought with a large enough effect; inconclusive = small, poorly fitted or top-dose-only effect, or another doubt; inactive = no such curve, though single readings can be large; an effect the other way counts as inactive or inconclusive.
# How the values were obtained:
# [1] = biological target: Cytochrome P450 2D6 (Homo sapiens) (UniProt P10635); assay: Cytochrome P450 family 2 subfamily D member 6 (CYP2D6) small molecule antagonists: luciferase biochemical (cell-free) qHTS assay (AID 1645840; active = well fitted curve in the direction sought with a large enough effect in the repeat runs; an effect the other way counts as inactive or inconclusive; note: nearly all actives have a fitted effect of over 55% in size; note: potency is the fitted concentration of half-maximal effect)
# Summary of the method: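 P450-Glo CYP2D6 system: proluciferin substrate converted by enzyme to luciferin, read by luminescence proportional to activity. Enzyme-substrate mix with compound 10 min at room temperature, then NADPH regeneration 1 h before detection reagent.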
# [2] = biological target: Cytochrome P450 2C9 (Homo sapiens) (UniProt P11712); assay: Cytochrome P450 family 2 subfamily C member 9 (CYP2C9) small molecule antagonists: luciferase biochemical (cell-free) qHTS assay (AID 1645842; active = well fitted curve in the direction sought with a large enough effect in the repeat runs; an effect the other way counts as inactive or inconclusive; note: nearly all actives have a fitted effect of over 55% in size; note: potency is the fitted concentration of half-maximal effect)
# Summary of the method: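 P450-Glo CYP2C9 system: proluciferin substrate with enzyme in mix containing 0.4% BSA, 10 min at room temperature, then NADPH regeneration solution added and incubated 1 h at 37C. Detection reagent stopped reaction; luminescence read after 20 min as RLU.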
# [3] = tested on: HEK293; assay: Cytotoxic Profiling of Annotated Libraries Using Quantitative High-Throughput Screening (AID 1296008); conditions: Five cell lines viability, CellTiter-Glo ATP luminescence, 48-72 h; max response: stronger effect = lower value; note: nearly all actives have a fitted effect of over 60% in size; note: potency is the fitted concentration of half-maximal effect; for max response: % is set by controls: 0 for no effect and ±100 for the full control effect
# Summary of the method: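 Cytotoxicity was measured as CellTiter-Glo ATP luminescence, read after 10 min at room temperature. Compound treatment of the cells lasted 48 or 72 hr at 37 degrees Celsius in a qHTS format.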
# [4] = tested on: HACAT; assay: qHTS assay to identify novel small-molecules to repurpose for Merkel cell carcinoma treatment (AID 1296009); conditions: MCC and control cell lines, CellTiter-Glo viability, 72 h; at 44.8 µM (top of the series) unless noted; note: nearly all actives have a fitted effect of over 60% in size
# Summary of the method: (§1)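 Cell viability, measured as CellTiter-Glo luminescence, was normalized between DMSO and no-cell wells. The cells had been exposed to 8- or 11-point compound dilutions for 72 hr at 37 degree celsius.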
# [5] = Vero cells viability qHTS for Zika virus inhibitors (AID 1347167); note: potency is the fitted concentration of half-maximal effect
# Summary of the method: (§2)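 Luminescent ATP readout (CellTiter Glo) after 30 min at 37 degrees C gives viability; cells in DMEM + 4% FBS were treated 24 to 48 hours with compound, following overnight attachment.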
# [6] = HepG2 cells viability qHTS for Zika virus inhibitors (AID 1347168); note: potency is the fitted concentration of half-maximal effect
# Summary of the method: as §2
# [7] = Tertiary RLuc qRT-PCR qHTS assay for Zika virus inhibitors (AID 1347169); note: potency is the fitted concentration of half-maximal effect; nearly all actives have a fitted effect of over 55% in size
# Summary of the method: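 Vero cells (1,000/well) infected with recombinant ZIKV-RLuc (Cambodian) at MOI 1-2 after compound addition, 48-72 hrs at 37 degrees C. Live-cell Renilla luciferase substrate added; luminescence read after 1-1.5 hrs.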
# [8] = tested on: NIH3T3; assay: qHTS assay to identify novel small-molecules to repurpose for Merkel cell carcinoma treatment (AID 1296009); conditions: MCC and control cell lines, CellTiter-Glo viability, 72 h; at 44.8 µM (top of the series) unless noted; note: nearly all actives have a fitted effect of over 60% in size
# Summary of the method: as §1
# [9] = Confirmatory qHTS for activators (rescue) of SARS-CoV-2 Cytopathic Effect (CPE) (AID 1508606; calls by dose curve; note: potency is the fitted concentration of half-maximal effect; nearly all actives have a fitted effect of over 70% in size)
# [10] = biological target: Thyroid hormone receptor beta (Homo sapiens) (UniProt P10828); assay: qHTS assay for small molecule agonists of thyroid hormone receptor beta signaling (AID 588545; calls by dose curve; note: potency is the fitted concentration of half-maximal effect)
# Summary of the method: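 Agonist activity was read as beta-lactamase CCF4 fluorescence (405 ex, 460/530 em), scaled between DMSO (0%) and 10 nM T3 (100%), then Hill-fitted for EC50 and efficacy. HEK 293 TR-UAS-bla cells in 2% charcoal/dextran FBS medium were exposed 18 h at 37 C.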
# [11] = qHTS assay for small molecule activators of the nuclear factor-kappa B (NF-kB) signaling pathway (AID 651749; active = well fitted activation curve with a large enough effect in the signal ratio; the % refers to the signal ratio; note: potency is the fitted concentration of half-maximal effect); conditions: NF-kB-bla ME-180 cells, beta-lactamase FRET ratio, 16 h; activation: stronger effect = higher value
# Summary of the method: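 Activation measured after 16 hr compound treatment at 37C, 5% CO2, of 2,000 ME-180 cells/well stably expressing an NF-kB response element–driven beta-lactamase reporter, via FRET-disruption fluorescence.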
# [12] = biological target: Peroxisome proliferator-activated receptor alpha (Homo sapiens) (UniProt Q07869); assay: qHTS assay for small molecule agonists of the peroxisome proliferator-activated receptor alpha (PPARalpha) signaling pathway (AID 651778); conditions: PathHunter PPARalpha complementation, chemiluminescence, 6 h; stronger effect = higher value; note: % of control where 0% means no effect
# Summary of the method: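 Chemiluminescence from complemented enzyme reported PPARalpha activation in cells after 6 hr of compound treatment at 37 C. The detection reagent was incubated for 60 min at room temperature, and compounds were scored as agonists.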
# [13] = qHTS assay for small molecule agonists of the antioxidant response element (ARE) signaling pathway measured by Nrf2-dependant transcriptional activity - cell viability counter screen (AID 720653; active = well fitted curve in the direction sought with a large enough effect in the repeat runs; an effect the other way counts as inactive or inconclusive; note: % is set by controls: 0 for no effect and ±100 for the full control effect); conditions: ARE-bla HepG2 viability, CellTiter-Glo ATP luminescence, 16 h; max response: stronger effect = lower value
# Summary of the method: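 Cytotoxicity counter screen: intracellular ATP quantified by CellTiter-Glo luminescence in the same ARE-bla HepG2 plates, after 16 h compound exposure and a 2 h beta-lactamase substrate step.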
# [14] = qHTS assay for cell viability of the p53RE-bla HCT-116 cell line (AID 743292); note: % is set by controls: 0 for no effect and ±100 for the full control effect; nearly all actives have a fitted effect of over 55% in size
# Summary of the method: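 CellSensor p53RE-bla HCT-116 cells (4,000/well) pre-incubated 5 h at 37 C, then exposed to compounds in DMSO for 16 h at 37 C. Viability read as ATP content by CellTiter-Glo luminescence after 30 min at room temperature.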
# [15] = biological target: Nuclear receptor subfamily 1 group I member 2 (Rattus norvegicus) (UniProt Q9R1A7); assay: qHTS assay for small molecule activators of the rat pregnane X receptor (rPXR) signaling pathway (AID 651751; call rule not given here; note: 0% is about no effect); conditions: rPXR reporter cells, luciferase (One-Glo), 24 h
# [16] = qHTS assay for small molecule activators of the human pregnane X receptor (PXR) signaling pathway (AID 720659; call rule not given here; note: 0% is about no effect)
# [17] = qHTS drug screen for cell cycle checkpoint inhibitors in PARPi-resistant BRCA-mutant ovarian cancer cell lines. (AID 1963452; calls by dose curve; note: potency is the fitted concentration of half-maximal effect); conditions: PEO1/OlaR viability, CellTiter-Glo luminescence, 96 h; for Z-AUC: stronger effect = lower value
# Summary of the method: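 PEO1, PEO4 and PEO1/OlaR ovarian cancer cells, 600 per well, exposed 96 h at 37C to a dilution series. Viability read by CellTiter-Glo luminescence, normalized to DMSO and empty wells; activity summarized as Z-AUC.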
# [18] = measured here: PEO1 parental Z-AUC
# Sequence of Cytochrome P450 2D6 (Homo sapiens) (P10635 whole entry, looked up): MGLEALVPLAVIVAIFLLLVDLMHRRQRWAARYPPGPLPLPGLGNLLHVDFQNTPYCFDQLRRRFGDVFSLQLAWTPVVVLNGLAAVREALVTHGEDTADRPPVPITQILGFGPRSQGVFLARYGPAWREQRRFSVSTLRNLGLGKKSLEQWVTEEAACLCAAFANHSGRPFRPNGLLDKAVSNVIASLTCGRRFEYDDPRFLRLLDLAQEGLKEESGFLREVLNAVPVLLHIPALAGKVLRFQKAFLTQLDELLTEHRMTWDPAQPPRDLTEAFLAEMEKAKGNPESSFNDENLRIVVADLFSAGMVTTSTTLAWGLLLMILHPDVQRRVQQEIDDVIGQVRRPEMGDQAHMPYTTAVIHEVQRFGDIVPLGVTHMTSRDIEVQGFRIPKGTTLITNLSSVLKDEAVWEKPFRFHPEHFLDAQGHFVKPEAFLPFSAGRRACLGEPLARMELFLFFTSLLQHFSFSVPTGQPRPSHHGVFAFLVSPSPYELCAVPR
# Sequence of Cytochrome P450 2C9 (Homo sapiens) (P11712 whole entry, looked up): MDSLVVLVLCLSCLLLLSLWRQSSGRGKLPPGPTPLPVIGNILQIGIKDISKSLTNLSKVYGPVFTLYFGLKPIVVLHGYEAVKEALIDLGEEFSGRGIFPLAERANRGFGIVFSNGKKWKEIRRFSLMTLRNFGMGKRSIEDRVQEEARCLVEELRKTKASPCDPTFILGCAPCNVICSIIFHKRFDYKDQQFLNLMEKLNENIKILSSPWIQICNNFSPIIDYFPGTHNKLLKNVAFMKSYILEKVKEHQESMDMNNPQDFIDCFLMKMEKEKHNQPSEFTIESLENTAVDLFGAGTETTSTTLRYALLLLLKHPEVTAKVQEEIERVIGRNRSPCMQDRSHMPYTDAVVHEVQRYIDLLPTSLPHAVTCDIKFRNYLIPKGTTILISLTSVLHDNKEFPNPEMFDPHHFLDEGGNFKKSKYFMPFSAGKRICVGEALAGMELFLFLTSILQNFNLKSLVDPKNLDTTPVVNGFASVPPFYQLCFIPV
# Sequence of Thyroid hormone receptor beta (Homo sapiens) (P10828 whole entry, looked up): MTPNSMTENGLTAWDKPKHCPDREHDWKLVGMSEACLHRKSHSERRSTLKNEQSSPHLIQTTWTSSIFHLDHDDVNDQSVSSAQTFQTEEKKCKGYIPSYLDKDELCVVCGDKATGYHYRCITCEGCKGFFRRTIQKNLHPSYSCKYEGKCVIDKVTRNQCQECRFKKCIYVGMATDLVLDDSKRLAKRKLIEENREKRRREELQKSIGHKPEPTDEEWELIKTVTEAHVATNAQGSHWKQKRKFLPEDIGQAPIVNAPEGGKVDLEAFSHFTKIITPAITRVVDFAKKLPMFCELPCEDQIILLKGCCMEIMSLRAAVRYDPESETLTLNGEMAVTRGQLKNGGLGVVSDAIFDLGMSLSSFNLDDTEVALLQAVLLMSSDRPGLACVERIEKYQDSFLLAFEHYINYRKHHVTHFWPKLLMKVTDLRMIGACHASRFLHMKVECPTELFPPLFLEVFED
# Sequence of Peroxisome proliferator-activated receptor alpha (Homo sapiens) (Q07869 whole entry, looked up): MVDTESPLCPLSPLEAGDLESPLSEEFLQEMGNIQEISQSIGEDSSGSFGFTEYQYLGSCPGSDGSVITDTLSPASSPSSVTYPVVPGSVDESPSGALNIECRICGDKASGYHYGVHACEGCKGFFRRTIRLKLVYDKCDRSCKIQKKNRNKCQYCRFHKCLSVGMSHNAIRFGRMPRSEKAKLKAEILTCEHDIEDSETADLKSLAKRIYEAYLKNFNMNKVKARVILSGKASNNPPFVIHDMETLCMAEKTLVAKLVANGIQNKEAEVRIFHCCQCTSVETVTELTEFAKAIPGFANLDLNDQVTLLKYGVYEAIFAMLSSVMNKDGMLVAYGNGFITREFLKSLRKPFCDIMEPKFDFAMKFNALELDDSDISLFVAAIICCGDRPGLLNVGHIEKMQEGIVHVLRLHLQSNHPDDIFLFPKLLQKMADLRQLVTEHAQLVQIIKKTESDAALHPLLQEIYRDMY
# Sequence of Nuclear receptor subfamily 1 group I member 2 (Rattus norvegicus) (Q9R1A7 whole entry, looked up): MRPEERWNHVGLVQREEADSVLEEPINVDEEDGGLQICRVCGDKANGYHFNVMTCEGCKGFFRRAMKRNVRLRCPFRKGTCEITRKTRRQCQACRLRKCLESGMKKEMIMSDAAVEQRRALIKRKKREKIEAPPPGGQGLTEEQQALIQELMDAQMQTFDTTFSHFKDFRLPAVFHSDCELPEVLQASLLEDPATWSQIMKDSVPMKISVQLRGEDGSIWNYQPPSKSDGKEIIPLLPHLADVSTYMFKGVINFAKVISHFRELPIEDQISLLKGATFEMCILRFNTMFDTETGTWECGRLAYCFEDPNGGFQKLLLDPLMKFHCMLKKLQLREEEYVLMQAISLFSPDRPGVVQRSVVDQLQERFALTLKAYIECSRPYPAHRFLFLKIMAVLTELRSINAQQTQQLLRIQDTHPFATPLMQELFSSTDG
compound,measurement,setting,value
COc1ccc(C(C)(C)C)cc1CN[C@H]1C2CCN(CC2)[C@H]1C(c1ccccc1)c1ccccc1,Potency,[1],2.68 µM (active)
same,Potency,[2],26.8 µM (active)
same,Potency,[3],10.3 µM (active)
CN(CC[C@H](N)CC(=O)N[C@H]1C=C[C@@H](n2ccc(N)nc2=O)O[C@@H]1C(=O)O)C(=N)N,outcome,[3],inactive
same,outcome,[4],inactive [at 9.27 µM]
CCOC(=O)C1(CCc2ccccc2)CCN(Cc2ccc(NC(C)=O)cc2)CC1,Potency,[1],2.13 µM (active)
CC(C)(O)/C=C/C(=O)[C@](C)(O)[C@H]1[C@H](O)C[C@@]2(C)[C@@H]3CC=C4[C@@H](C[C@H](O)C(=O)C4(C)C)[C@]3(C)C(=O)C[C@]12C,Potency,[3],0.709 µM (active)
CC(C)=CCC[C@]1(C)C=Cc2c(O)c3c(c(CC=C(C)C)c2O1)O[C@]12C(=C[C@@H]4CC1C(C)(C)O[C@@]2(C/C=C(/C)C(=O)O)C4=O)C3=O,Potency,[5],8.29 µM (active)
same,Potency,[6],2.94 µM (active)
same,Potency,[7],2.94 µM (active)
same,Potency,[3],0.731 µM (active)
C[C@]12CC[C@H](OC3OC(CO)C(O)C(O)C3OC3OC(CO)C(O)C(O)C3O)C[C@@H]1CC[C@@H]1C2CC[C@]2(C)[C@@H](C3=CC(=O)OC3)CC[C@]12O (stereo partly specified),outcome,[8],inactive [at 17.4 µM]
C[C@]12CC[C@H](O[C@@H]3O[C@H](CO)[C@@H](O)[C@H](O)[C@H]3O)CC1CC[C@@H]1C2CC[C@]2(C)[C@@H](C3=CC(=O)OC3)CC[C@]12O (stereo partly specified),Potency,[3],3.17 µM (active)
same,outcome,[8],inactive [at 17.4 µM]
Cc1ccc(-n2nccn2)c(C(=O)N2CCN(c3nc4cc(Cl)ccc4o3)CCC2C)c1 (stereo unspecified),Potency,[1],16.9 µM (active)
same,Potency,[2],1.34 µM (active)
same,outcome,[4],inactive
same,outcome,[8],inactive
CC1=CC2/C=C(\C)CCC(O)C(O)/C=C/C(=O)C23C(=O)NC(CC(C)C)C3C1C (stereo unspecified),Potency,[3],2.82 µM (active)
CC(C)C(=O)O[C@H]1[C@@H]2[C@H](C)C(=O)O[C@@H]2C[C@@H](C)[C@@H]2C=CC(=O)[C@]21C,Potency,[9],7.94 µM (active)
same,Potency,[3],9.04 µM (active)
C[C@@H]1Cc2c(Cl)cc(C(=O)N[C@@H](Cc3ccccc3)C(=O)O)c(O)c2C(=O)O1,Potency,[10],44.7 µM (active)
same,Potency,[11],44.7 µM (active)
same,max response,[12],-0.744% (inactive)
same,max response,[13],9.38% (inactive)
same,outcome,[14],inactive
same,outcome,[4],inactive
same,max response,[15],-12% (inactive)
same,outcome,[16],inactive
C[C@H]1CN(Cc2ccc(CC(=O)N3CCC(Nc4cccc(F)c4)CC3)cc2)CCN1,Potency,[1],12 µM (active)
same,Potency,[2],inactive
same,Potency,[3],18.4 µM (active)
CCCCCn1cc(C(=O)Cc2ccccc2OC)c2ccccc21,Potency,[1],inactive
same,Potency,[2],1.9 µM (active)
CCC1(O)CCC2C3CCC4=CC(=O)CCC4C3CCC21CC (stereo unspecified),outcome,[4],inactive
N#Cc1ccccc1-c1cc(-c2ccccn2)cn(-c2ccccc2)c1=O,Potency,[1],inactive
same,Potency,[2],13.5 µM (active)
C/C=C(\C)C(=O)O[C@@H]1[C@@H](C)[C@]2(O)C3C=C(C)C(=O)[C@@]3(O)CC(CO)=C[C@H]2C2C(C)(C)[C@@]21OC(=O)C(C)CC (stereo partly specified),outcome,[4],inactive [at 17.4 µM]
same,outcome,[8],inactive [at 17.4 µM]
CCCCCn1cc(C(=O)C2C(C)(C)C2(C)C)c2ccccc21,Potency,[1],inactive
same,Potency,[2],10.7 µM (active)
same,outcome,[4],inactive
C/C(=C\c1csc(C)n1)[C@@H]1C[C@@H]2O[C@@H]2CCC[C@H](C)[C@H](O)[C@@H](C)C(=O)C(C)(C)[C@@H](O)CC(=O)O1,Potency,[17],0.0087 µM (active)
same,Z-AUC,[17]; [18],-2.45
same,Z-AUC,[17]; measured here: PEO4 Z-AUC,-2.36
same,Potency,[3],0.0065 µM (active)
CCOC(=O)c1ccnc2cc(C(OCCN3CCCCC3)c3ccccc3Cl)sc12 (stereo unspecified),outcome,[4],inactive
Cc1sc2c(c1C)C(c1ccc(Cl)cc1)=N[C@@H](CC(=O)Nc1ccc(O)cc1)c1nnc(C)n1-2,Z-AUC,[17],-0.583 (inactive)
same,Z-AUC,[17]; [18],-0.325
same,Z-AUC,[17]; measured here: PEO4 Z-AUC,-0.491
same,Potency,[3],0.39 µM (active)
same,outcome,[4],inactive [at 9.27 µM]
CC(C)OC(=O)c1ccnc2cc(C(OCCN3CCCCC3)c3ccccc3Cl)sc12 (stereo unspecified),outcome,[4],inactive
CCCCn1cc(C(=O)c2cccc3ccccc23)c2ccccc21,Potency,[1],inactive
same,Potency,[2],inactive
same,outcome,[4],inactive
COc1ccc(CC2C(=O)NC(C)C(=O)N(C)C3Cc4ccc(cc4)Oc4cc(ccc4OC4OC(CO)C(O)C(O)C4O)CC(C(=O)NC(C)C(=O)NC(CCC(=O)O)C(=O)N2C)N(C)C3=O)cc1 (stereo unspecified),outcome,[4],inactive [at 9.27 µM]
C/C=C(/C)C(=O)O[C@H]1[C@@H]2[C@H](C)C(=O)O[C@@H]2C[C@@H](C)[C@@H]2C=CC(=O)[C@]21C,max response,[3],-117% (inactive)
Cc1cccc(NC(=O)c2ccc(C(F)(F)F)cc2C(=O)O)n1,outcome,[4],inactive
Cc1ccccc1C1=CCN(C)CC1,max response,[3],-19.5% (inactive)
C[C@@H]1O[C@@H](O[C@H]2CC[C@@]3(C)C(CC[C@@H]4C3CC[C@]3(C)[C@@H](C5=CC(=O)OC5)CC[C@]43O)C2)[C@H](O)[C@H](O)[C@H]1O (stereo partly specified),Potency,[3],0.632 µM (active)
OC(CNc1ccccc1)Cn1c2ccc(Br)cc2c2cc(Br)ccc21 (stereo unspecified),Potency,[1],16.9 µM (active)
same,Potency,[2],5.35 µM (active)
CC[C@H]1/C=C\C=C/C[C@@H](C)[C@H](O)[C@@](C)(O)C(=O)[C@@H](C)[C@H](O)[C@@H](C)C(=O)[C@@H](C)[C@H](O)[C@@H](C)/C=C\C(=O)O[C@@H]2[C@H](C)[C@H](CC1)O[C@]1(CC[C@H](C)[C@H](C[C@@H](C)O)O1)[C@H]2C,Z-AUC,[17],0.274 (inactive)
same,Z-AUC,[17]; [18],-2.84
same,Z-AUC,[17]; measured here: PEO4 Z-AUC,-2.81
same,max response,[3],-112% (inactive)
Cc1sc2c(c1C)C(c1ccc(Cl)cc1)=NC(CC(=O)OC(C)(C)C)c1nnc(C)n1-2 (stereo unspecified),Potency,[3],0.651 µM (active)
CC1CCCCCC(=O)c2c(O)cc(O)cc2CC(=O)O1 (stereo unspecified),outcome,[4],inactive
N#Cc1ccc(N2CCN(C(=O)COc3ccc4[nH]cc(CCN)c4c3)CC2)cc1,Potency,[1],19 µM (active)
same,Potency,[2],1.69 µM (active)
